Screens from PubChem.
Pf apPOL inh: Pf-apPOL DNA polymerase inhibition. 0.25% of 210,000 active. AID 1794808. Recombinant Pf-apPOL, molecular beacon fluorescence, 1.5 h. inhibition, % at 10 µM
mHTT-CaM PPI inh: disrupts binding of mutant huntingtin to calmodulin. AlphaScreen His-mHTT/GST-CaM binding, luminescence. inhibition, % at 15 µM. 3.6% of 190,000 active. AID 1671202;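 note: 0% = both proteins with DMSO and 100% = one protein alone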
* hit, by the source's call; i = inactive; nt = no result given. Sampled rows, rich in hits. Any-hit rate of the full collection: about 3.6%. Cut-off read from the data, not from the text of the source: active = inhibition above about 50%; inactive = the rest.

SMILES	Pf apPOL inh	mHTT-CaM PPI inh
Cc1oc2ccc(OCc3cccc(F)c3)cc2c1C(=O)O	55.8*	10.0
Cc1ccc(S(=O)(=O)Nc2cccc3cccnc23)cc1	-44.7	37.9
CCOc1ccccc1NC(=O)C1c2cc(OC)c(OC)cc2C(=O)N2CCc3ccccc3C12 (centres undefined)	-3.3	54.0*
Cc1nc(C2CCN(Cc3ccccn3)CC2)n[nH]1	-8.9	98.8*
Cc1cccc(NS(=O)(=O)c2cc(C(C)(C)C)c(F)c(C(C)(C)C)c2)n1	1.4	-5.0
CCc1cccc(C)c1NC(=O)c1ccc(OC)c(Br)c1	-6.6	-3.8
Cc1ccc2n1CCN(C(=O)NCCc1ccccc1)C2C(C)C (centres undefined)	-3.0	53.7*
Cc1[nH]c2ccccc2c(=O)c1CN1CCCCC1C (centres undefined)	-0.6	4.5
CCC(C(=O)O)N1C(=O)C(=Cc2ccc(O)c(OC)c2)SC1=S (centres undefined)	-36.5	31.7
O=C(NCc1ccco1)C(=O)Nc1ccc2c(c1)OCO2	-2.2	0.3
COc1cc(C2=NOC(C(=O)Nc3ccc4c(c3)OCO4)C2)cc(OC)c1OC (centres undefined)	-5.3	59.8*
CCN(CC)Cc1c(C)[nH]c2c(C)cc(C)cc2c1=O	-4.7	-2.8
Cc1cc(NC(=O)c2ccc(S(=O)(=O)N(C)C)o2)no1	-0.5	-14.0
CCOC(=O)Nc1ccc(OC(C)C)cc1	-6.0	-0.4
COc1ccc2cc(C(=O)NC(C)=O)c(=Nc3ccc(F)cc3)oc2c1	2.5	4.0
Cc1ccc(-n2nc3c(c2NC(=O)c2ccco2)CSC3)c(C)c1	-9.8	52.0*
O=C(NCC1CCCO1)C1CCN(S(=O)(=O)N2CCC3(CC2)OCCO3)CC1 (centres undefined)	-9.8	-10.0
O=C(c1cc2ccccc2[nH]1)N1CCC(c2nnc(-c3ccc(F)cc3)o2)CC1	2.4	-6.2
Cc1nc(C2CCN(CC3CCCCC3)CC2)n[nH]1	4.6	-12.3
CC(C)Oc1ccc(CN2CCc3nc(Nc4ccc5c(c4)OCCO5)ncc3C2)cc1	-3.5	71.8*
CC(C)CC(=O)NC(c1ccc2c(c1)OCO2)c1ccc2cccnc2c1O (centres undefined)	-3.6	100.0*
O=C(O)C1Nc2c(O)ccc(Br)c2C2C=CCC12 (centres undefined)	-1.8	100.3*
O=C(NC1CC2CC1N(C(=O)Nc1ccc3c(c1)OCO3)C2)c1ccccc1 (centres undefined)	1.0	7.7
COc1ccc(-c2ncc3c(n2)CCN(C(=O)c2ccc(F)cc2Cl)C3)cc1	-3.3	-7.8
CCN1CCN(Cc2ccc(N(CC)CC)cc2)CC1	38.3	68.8*
SMILES	Pf apPOL inh	mHTT-CaM PPI inh
CC1=C(C(=O)Nc2cc(C)ccn2)C(c2ccccc2C(F)(F)F)C2=C(CC(C)(C)CC2=O)N1 (centres undefined)	2.4	11.0
O=C(Cn1cnc([N+](=O)[O-])n1)Nc1cc(Oc2cccc(Cl)c2)cc([N+](=O)[O-])c1	3.0	62.0*
COc1ccccc1CCC(=O)N1CCCn2nc(-c3ccc(C)cc3)cc2C1	-3.8	35.3
COc1ccc(N2CCN(/C(=N/O)c3nonc3N)CC2)c([N+](=O)[O-])c1	-3.0	i
CC1(C)C2CCC1(C)C(OCC(O)CN1CCN(c3ccccc3F)CC1)C2 (centres undefined)	-3.0	46.8
CCCCOc1ccc(C(=O)Nc2c3c(nn2-c2ccccc2C)CS(=O)(=O)C3)cc1	-0.9	7.0
N#C/C(=C\c1ccc([N+](=O)[O-])cc1)c1nc(C2CC2)cs1	55.4*	3.7
O=C(NC(Nc1cccc(Cl)c1)C(Cl)(Cl)Cl)c1cccc([N+](=O)[O-])c1 (centres undefined)	2.9	95.0*
CC1CCN(S(=O)(=O)c2ccc3[nH]cc(C(=O)NCc4ccccn4)c(=O)c3c2)CC1	-0.9	13.0
Cc1ccc2nc(C(=O)N3CCN(c4ccccn4)CC3)cn2c1	-4.6	-0.8
O=C(c1c(F)cccc1F)N1CCc2nc(-c3ccccc3)ncc2C1	1.5	-5.4
CCOc1cccc2c1OC(c1cc(OC)ccc1OC)N1N=C(c3ccco3)CC21 (centres undefined)	-20.1	8.0
Cc1ccc(Nc2nccc(C3CCCN(C(=O)c4ccco4)C3)n2)cc1 (centres undefined)	-4.6	86.8*
O=C(CC1CCN(C(=O)c2ccccc2Cl)CC1)NCCCc1ccccc1	-4.0	-3.4
Cc1ccc(NC(=O)N2CC3CCCN3c3ccccc32)cc1F (centres undefined)	0.8	90.2*
CCOc1ccc(/C=C2\SC(=N)N(c3ccc4c(c3)OCO4)C2=O)cc1OC	-6.2	11.0
CCOc1ccc2c(=O)c(-c3ccc(OC)cc3)coc2c1	-8.7	-2.8
Cc1c(Cl)cccc1Nc1nc(O)c(C2=c3cc(Br)ccc3=NC2=O)s1	-3.3	10.0
COc1ccc(OC)c(C2=N/C(=C/c3ccc([N+](=O)[O-])cc3)C(=O)O2)c1	-5.0	-5.0
COc1ccc(CCNC(=O)CCN2N=C(c3ccccc3)CCC2=O)cc1OC	-18.3	1.0
COc1ccc(CN2CCc3nc(N4CCN(c5cccc(OC)c5)CC4)ncc3C2)cc1	1.6	73.9*
COc1ccc(/C=C2\C=C(c3ccccc3)N(c3cccnc3)C2=O)cc1Br	-3.1	53.0*
Clc1ccccc1Cn1nnc2c(Sc3nnc(-c4ccccc4)n3-c3ccccc3)ncnc21	-1.6	nt
Cn1nc(COCc2ccccc2)c2c1CCN(C(=O)COc1ccccc1)C2	-11.6	-4.0
c1ccc2c(c1)CC(N1CCOCC1)C2	9.0	-3.4
SMILES	Pf apPOL inh	mHTT-CaM PPI inh
COc1cc(C)[n+](OC(=O)N2CCCCC2)c(C)c1	-17.2	6.0
O=C(CN1CCc2ccccc2C1C(=O)N1CCCCC1)NCc1ccc(Cl)cc1 (centres undefined)	-0.3	17.7
Cc1cc(C2=CSC3=NCCCN23)ccc1Cl	-3.2	nt
O=[N+]([O-])c1ccc(-c2nc(C=Nc3ccncc3)c(O)o2)cc1	-1.2	3.0
O=C(Cc1ccc(Br)cc1)Nc1cccc([N+](=O)[O-])c1	-5.4	7.0
CC(=O)NC1=NN(C(C)=O)C(C)(c2ccc(-c3ccccc3)cc2)S1 (centres undefined)	-5.1	51.0*
O=C1Nc2ccccc2C12Oc1ccccc1C1CC(c3ccccc3)=NN12 (centres undefined)	-6.5	100.0*
CCCCC(=O)NC(c1ccccc1)c1ccc2cccnc2c1O (centres undefined)	-1.5	100.0*
CC(C)N1CCN(c2ncccc2-c2nnc(-c3ccc(Cl)cc3)o2)CC1	-9.6	4.9
COc1ccc(OC)c2sc(N(CCN(C)C)C(=O)c3cccc(SC)c3)nc12	1.9	18.2
O=C(NCc1cccnc1)C1CCc2sc(C(=O)N3CCCC3)cc2C1 (centres undefined)	-1.7	0.0
CCCN1C(=O)/C(=C\c2nc3ccccc3c(=O)[nH]2)c2ccccc21	1.8	37.0
CCCCC[C@@H](C)N1C[C@H](COCc2ccccc2)Oc2cc(N3CCC[C@H]3C(N)=O)ccc2S1(=O)=O	-4.7	21.9
CC(O)C#CCN(Cc1ccccc1)C(C)C (centres undefined)	-53.9	0.5
Nc1ccccc1S(=O)(=O)Nc1cccc2cccnc12	-18.7	100.0*
CC(=O)Nc1ccc(N=Cc2ccccc2O)cc1	-0.2	4.0
CCN(CC)C1=C(n2nnc3ccccc32)C(=O)c2ccccc2C1=O	-6.1	27.0
CC(C)C(=O)Nc1cccc(NC(=O)c2ccc(Br)o2)c1	5.0	-3.8
O=C(NCC1CCCO1)c1cn(-c2ccc(F)cc2F)c(=O)c2ccccc12 (centres undefined)	-1.0	-4.0
Cc1cccc(N2CCN(C(=O)c3c(C)sc4ccn(C)c(=O)c34)CC2)c1	2.0	36.5
